Reference: article PMC5540273 (PLoS ONE, 2017)

Assays:
Settings in all cases: concentration: 1 μM, replicates: in singlicate; n = 1
PRP4 = tested on: PRP4
PYK2 = tested on: T1, PYK2
T1 construct: gene PTK2B

QSK = tested on: QSK
RAF1 = tested on: RAF1
RET = tested on: RET
RIOK1 = tested on: RIOK1
RIOK2 = tested on: RIOK2
RIOK3 = tested on: RIOK3
RIPK1 = tested on: RIPK1
RIPK2 = tested on: RIPK2
RIPK4 = tested on: RIPK4
RIPK5 = tested on: RIPK5
ROCK1 = tested on: ROCK1
ROCK2 = tested on: ROCK2
ROS1 = tested on: ROS1
[1] = tested on: RPS6KA4(Kin.Dom.1-N-terminal)
[2] = tested on: RPS6KA4(Kin.Dom.2-C-terminal)
[3] = tested on: RPS6KA5(Kin.Dom.1-N-terminal)
[4] = tested on: RPS6KA5(Kin.Dom.2-C-terminal)
[5] = tested on: T2, RSK1(Kin.Dom.1-N-terminal)
T2 construct: gene RPS6KA1
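Note: KINOMEscan kinase panel screen.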

| Structure (SMILES) | %Inh (PRP4) [%] | %Inh (PYK2) [%] | %Inh (QSK) [%] | %Inh (RAF1) [%] | %Inh (RET) [%] | %Inh (RIOK1) [%] | %Inh (RIOK2) [%] | %Inh (RIOK3) [%] | %Inh (RIPK1) [%] | %Inh (RIPK2) [%] | %Inh (RIPK4) [%] | %Inh (RIPK5) [%] | %Inh (ROCK1) [%] | %Inh (ROCK2) [%] | %Inh (ROS1) [%] | %Inh [1] [%] | %Inh [2] [%] | %Inh [3] [%] | %Inh [4] [%] | %Inh [5] [%] |
| --- | --- | --- | --- | --- | --- | --- | --- | --- | --- | --- | --- | --- | --- | --- | --- | --- | --- | --- | --- | --- |
| COc1ccc(CSc2nnc(-c3ccc4ncsc4c3)o2)cc1C(F)(F)F | 20 | 0 | 0 | 7 | 0 | 10 | 13 | 22 | 0 | 0 | 0 | 0 | 11 | 0 | 0 | 0 | 5 | 17 | 10 | 0 |
| COc1ccc(Nc2nccc(N3CCC(NC(=O)c4cc5ccccc5s4)C3)n2)cc1 (stereo not drawn) [GSK1379738] | 57 | 0 | 0 | 11 | 14 | 24 | 0 | 36 | 28 | 0 | 20 | 7 | 8 | 21 | 0 | 15 | 0 | 0 | 0 | 22 |
| Cc1ccc(NC(=O)Nc2ccc(Cl)cc2)cc1-c1ccc(C(=O)Nc2ccncc2)cc1 [GSK1398472] | 21 | 15 | 1 | 87 | 6 | 31 | 0 | 31 | 0 | 12 | 28 | 6 | 4 | 0 | 0 | 7 | 0 | 17 | 0 | 27 |
| Cc1cnc(N)c(/C=C/c2cncc(C(=O)NCCc3ccc(Cl)cc3Cl)c2)c1.Cl [GSK190937] | 6 | 7 | 9 | 0 | 7 | 3 | 79 | 0 | 5 | 13 | 0 | 0 | 71 | 45 | 3 | 4 | 0 | 22 | 0 | 9 |
| COc1cccc(CNC(=O)NC2CCN(c3ccnc(Nc4ccc(F)cc4)n3)C2)c1 (stereo not drawn) [GSK1379723] | 7 | 3 | 2 | 12 | 8 | 30 | 0 | 0 | 0 | 7 | 20 | 10 | 0 | 0 | 0 | 0 | 0 | 7 | 36 | 2 |
| COc1ccc(Nc2nccc(-c3ccc(NC(=O)c4cc5cc(F)ccc5[nH]4)cc3)n2)cc1 [GSK1229496] | 41 | 0 | 0 | 17 | 0 | 40 | 0 | 53 | 5 | 4 | 0 | 0 | 18 | 10 | 26 | 0 | 0 | 0 | 0 | 13 |
| COc1ccc(Nc2nccc(NCCNC(=O)Nc3cc(C)ccc3C)n2)cc1 [GSK1379899] | 6 | 0 | 0 | 3 | 16 | 35 | 0 | 24 | 4 | 0 | 6 | 0 | 6 | 14 | 5 | 8 | 0 | 49 | 0 | 0 |
| Cc1ccccc1Cn1ccn2c(=O)cc(N3CCOCC3)nc12 [GSK2269905] | 14 | 0 | 0 | 8 | 0 | 0 | 0 | 0 | 0 | 0 | 0 | 0 | 0 | 0 | 0 | 23 | 0 | 12 | 0 | 25 |
| CNc1nc(-c2ccc3c(N)n[nH]c3c2)cc(N2C[C@@H](C(=O)NC3CCCCC3)OC[C@H]2C)n1 [GSK2375584] | 16 | 15 | 0 | 14 | 4 | 40 | 1 | 35 | 10 | 1 | 11 | 1 | 23 | 26 | 19 | 16 | 0 | 25 | 24 | 11 |
| COc1ccc(CSc2nnc(-c3ccc4nccn4c3)o2)cc1C(F)(F)F | 4 | 0 | 11 | 4 | 23 | 15 | 32 | 17 | 5 | 0 | 0 | 0 | 14 | 0 | 3 | 11 | 21 | 22 | 1 | 18 |
| COC(=O)c1cccc(NC(=O)NC2CCN(c3ccnc(Nc4ccc(OC)cc4)n3)C2)c1 (stereo not drawn) [GSK1379746] | 59 | 0 | 1 | 23 | 0 | 43 | 0 | 0 | 0 | 4 | 13 | 0 | 2 | 44 | 0 | 14 | 0 | 17 | 0 | 3 |
| O=c1cc(N2CCOCC2)nc2n(Cc3ccccc3F)ccn12 [GSK2297428] | 7 | 0 | 0 | 0 | 0 | 38 | 42 | 28 | 0 | 2 | 0 | 0 | 0 | 0 | 47 | 5 | 0 | 8 | 0 | 5 |
| Fc1ccc(-c2nc[nH]c2-c2ccncc2)cc1 [SB-217360] | 0 | 0 | 17 | 18 | 0 | 0 | 0 | 0 | 0 | 66 | 0 | 31 | 0 | 26 | 5 | 0 | 0 | 0 | 19 | 0 |
| O=c1cc(N2CCOCC2)nc2n(Cc3cccc(Cl)c3Cl)c3ccccc3n12 [GSK2299009] | 0 | 29 | 0 | 10 | 52 | 42 | 17 | 32 | 19 | 32 | 16 | 0 | 10 | 0 | 38 | 24 | 0 | 16 | 2 | 31 |
| Nc1cccc(-c2ccc3c(N)n[nH]c3c2)n1 [GSK2192730] | 12 | 0 | 10 | 0 | 0 | 82 | 34 | 86 | 18 | 0 | 41 | 0 | 0 | 0 | 0 | 0 | 0 | 0 | 4 | 24 |
| Fc1ccc(-c2nn3cccc(F)c3c2-c2ccncc2)cc1 [GW475620] | 29 | 0 | 0 | 17 | 98 | 30 | 7 | 39 | 0 | 27 | 0 | 50 | 22 | 0 | 0 | 38 | 0 | 33 | 0 | 0 |
| COc1ccc(Nc2nccc(N3CCC(NC(=O)C(C)c4ccc(Cl)cc4)C3)n2)cc1 (stereo not drawn) [GSK1379735] | 14 | 0 | 0 | 34 | 2 | 27 | 6 | 17 | 5 | 10 | 4 | 12 | 11 | 4 | 17 | 5 | 0 | 21 | 0 | 31 |
| O=C1NC(=O)C(c2ccc(Cl)cc2)=C1Nc1cccc(Cl)c1 [SB-317651] | 0 | 0 | 1 | 22 | 8 | 40 | 0 | 22 | 0 | 0 | 46 | 0 | 7 | 0 | 0 | 86 | 0 | 1 | 0 | 12 |
| Cc1nccc(-c2c(-c3ccc(F)cc3)ncn2CCCN2CCOCC2)n1.Cl [SB-282975] | 17 | 21 | 26 | 0 | 6 | 29 | 14 | 27 | 15 | 27 | 33 | 13 | 0 | 0 | 23 | 100 | 15 | 5 | 8 | 0 |
| Cc1ccc(NC(=O)c2ccc(Cl)cc2)cc1-c1ccc(C(=O)Nc2ccncc2)cc1 [GSK1398467] | 46 | 18 | 0 | 35 | 0 | 32 | 0 | 8 | 0 | 12 | 9 | 0 | 0 | 17 | 8 | 13 | 0 | 17 | 49 | 10 |
| COc1ccc(CSc2nnc(-c3ccc4c(c3)CCO4)o2)cc1 | 16 | 0 | 0 | 0 | 0 | 0 | 0 | 21 | 0 | 0 | 0 | 0 | 0 | 0 | 0 | 0 | 0 | 0 | 1 | 0 |
